# In PubChem BioAssay AID738 (SRMLSC, 2007):
# Out of some 98,000 compounds screened, about 4,900 (5%) were called active. Cut-off read from the data, not from the text of the source: active = inhibition above about 30%; inactive = the rest. Many of the other results were omitted from the sample, so actives are more common in it than they were.
# Test: growth inhibition of yeast control strain, primary screen, counter-screen for post-Golgi transport modulator project (AID 738)
# Settings: efflux-deficient yeast background strain, growth absorbance A615, 16 h; at 10 µM; stronger effect = higher value
row,Compound,inhibition
1,CCOC(=O)C1CCN(c2ncnc3c2oc2ccc(Br)cc23)CC1,47.4% (active)
2,Cc1cccc(NC(=O)c2ccc3ccccc3n2)n1,12.6% (inactive)
3,CCOC(=O)N1CCN(C(=O)c2cc3c(-c4ccc(Cl)cc4)nn(C)c3s2)CC1,22.3% (inactive)
4,Cc1ccc(Cc2c(C)nc3nc(SCC(=O)NCCN4CCOCC4)nn3c2C)cc1,20% (inactive)
5,C/C(=N/NC(=O)c1ccc(NC(=O)c2ccc(F)cc2)cc1)c1ccccc1,4.86% (inactive)
6,c1ccc(CSc2nnc(-c3ccco3)n2Cc2ccccc2)cc1,38.6% (active)
7,Cc1ccc(Cn2c(C)nc3c(c2=O)c2nc4ccccc4nc2n3Cc2ccco2)cc1,20.3% (inactive)
8,O=C(CCC(=O)OCc1cccc(C(=O)Oc2ccccc2)c1)Nc1cccc2ccccc12,0.79% (inactive)
9,COc1ccc(C(=O)Nc2ncc3c(n2)-c2ccccc2CC3)cc1,-6.73% (inactive)
10,CCOC(=O)c1ccc(N2C(=O)CC(N3CC(C)OC(C)C3)C2=O)cc1 (stereo not drawn),7.03% (inactive)
11,Cc1nn2c(c1-c1ccccc1)N=C(c1ccco1)CC2c1ccccc1 (stereo not drawn),32.2% (active)
12,COc1ccc2c3c(c(=O)oc2c1OCC(=O)C(C)(C)C)CCCC3,7.23% (inactive)
13,NC(=O)C1(N2CCCCC2)CCN(C2CC(=O)N(Cc3ccc(N4CCCC4=O)cc3)C2=O)CC1 (stereo not drawn),10.8% (inactive)
14,COc1ccc(Cc2nnc(SCC(=O)c3cccc([N+](=O)[O-])c3)n2C)cc1,3.08% (inactive)
15,CCOC(=O)N1CCN(C(=O)c2ccc(S(=O)(=O)c3ccc(C)cc3)c(NC(C)=O)c2)CC1,7.81% (inactive)
16,COc1ccc(C(C(=O)NCc2ccccc2)N(Cc2cccs2)C(=O)c2cnccn2)cc1 (stereo not drawn),7.02% (inactive)
17,O=C(Nc1ccc(Br)c2cccnc12)c1ccc(Cn2cc([N+](=O)[O-])cn2)o1,30.3% (active)
18,CCOC(=O)C1=C(CN2CCc3ccccc32)NC(=O)NC1c1cccc([N+](=O)[O-])c1 (stereo not drawn),1.33% (inactive)
19,Cc1cc([N+](=O)[O-])c(-c2ccc(/C=N/n3cnnc3)o2)cc1Cl,19.7% (inactive)
20,O=C1c2ccccc2C2=Nc3ccccc3SC(c3ccccc3F)C12 (stereo not drawn),95.4% (active)
21,CCOc1ccc(C(O)Cn2c(=N)n(CCN3CCCCC3)c3ccccc32)cc1 (stereo not drawn),7.31% (inactive)
22,Cc1cccc(-n2cnc(C(=O)Nc3cccnc3)c2)n1,31.6% (active)
23,Clc1ccc(-c2nnc(-c3ccccc3)nc2N2CCSCC2)cc1,51% (active)
24,Cc1nnc(NC(=O)Nc2ccc(Cl)c(Cl)c2)s1,3.53% (inactive)
25,O=C(CSc1nnc(-c2cccs2)n1-c1ccccc1)NCc1ccco1,6.51% (inactive)
26,COCc1cc(C)nc2sc(C(=O)NC3CCCCC3)c(N)c12,8.15% (inactive)

row,Compound,inhibition
1,CCOC(=O)c1nnn(-c2nonc2-n2cccc2)c1CN1CCOCC1,-2.3% (inactive)
2,O=C(CNCCO)NC12CC3CC(CC(C3)C1)C2,33.3% (active)
3,CCOC(=O)c1nc(N)sc1C(=O)OCC,-8.73% (inactive)
4,O=C(Cc1ccc(F)cc1)NC1CCCC1,20.8% (inactive)
5,CCOC(=O)Cc1csc(NC(=O)CSc2nc(C)cc(=O)[nH]2)n1,3.73% (inactive)
6,c1ccc(-c2cn3cccnc3n2)cc1,10% (inactive)
7,Cc1ccc(NC(=S)NC(=O)c2ccc(-c3ccccc3)cc2)c(C)c1,0.3% (inactive)
8,Cc1ccc(Oc2ccc(N)cc2)cc1,28.3% (inactive)
9,O=c1c2ccccc2nnn1CSc1nnnn1-c1ccccc1,19.6% (inactive)
10,COc1cccc(CNCCc2c[nH]c3ccccc23)c1OCc1ccccc1F,15.9% (inactive)
11,CN(C)/C(CN1CCCCC1)=C1\N=C(c2ccccc2)OC1=O,11.8% (inactive)
12,COc1cc(/C=N/O)cc(Br)c1OS(=O)(=O)c1ccc(C)cc1,55.4% (active)
13,COc1ccc2c(c1)CCc1c(C(=O)N3CCc4ccccc4C3)noc1-2,44.9% (active)
14,CCOC(=O)c1ccc(N2C(=O)CC(N3CCC(C(=O)OCC)CC3)C2=O)cc1 (stereo not drawn),0% (inactive)
15,CCn1c(SCC(=O)Nc2nc3ccc(OC)cc3s2)nnc1-c1ccoc1C,19.9% (inactive)
16,O=c1c2ccccc2c(-c2ccc(F)cc2)nn1-c1ccc(C(F)(F)F)cc1,23.4% (inactive)
17,CCCCNCc1ccc(SC)cc1,3.73% (inactive)
18,Cc1c(NC(=O)/C=C/C(=O)O)cccc1[N+](=O)[O-],6.96% (inactive)
19,CCCCC(=O)Nc1nc(C)c(-c2csc(Nc3ccc(Cl)cc3)n2)s1,1.53% (inactive)
20,CCOC(=O)c1cc2sccc2n1Cc1ccc(C#N)cc1,33.7% (active)
21,O=C(NCCc1ccccn1)c1ccc(COc2ccccc2)o1,-1.77% (inactive)
22,NC(N)=N/N=C/c1ccc(OCc2ccc(Cl)cc2Cl)cc1,67.2% (active)
23,CCCCNC(=S)NNC(=O)c1cc(C)on1,6.93% (inactive)
24,O=C(COc1ccc(Cl)cc1)NCCSc1ccccc1,25.3% (inactive)
25,Cc1ccc(C(=O)Nc2ccc3c(c2)OCO3)cc1S(=O)(=O)N1CCCCC1,16.4% (inactive)
26,O=C(CCCCn1c(=O)[nH]c2ccccc2c1=O)NCc1ccc2c(c1)OCO2,1% (inactive)

row,Compound,inhibition
1,CC(Sc1nnc(Cc2ccc([N+](=O)[O-])cc2)o1)C(N)=O (stereo not drawn),5.64% (inactive)
2,O=c1oc2c(Cl)cc(Cl)cc2cc1-c1nnc(Nc2ccccc2F)s1,-3.4% (inactive)
3,CCCCNC(=O)C(=O)c1ccccc1NC(C)=O,7.01% (inactive)
4,O=S(=O)(c1ccc(OCC(O)CN2CCN(c3ccccc3Cl)CC2)cc1)N1CCOCC1 (stereo not drawn),-0.44% (inactive)
5,CCn1c(=O)c(=O)n(CC)c2cc(S(=O)(=O)N3CCc4ccccc43)ccc21,12.6% (inactive)
6,CCOc1cccc(C(=O)Nc2cccnc2)c1,-3.62% (inactive)
7,COCCn1c(-c2ccc(OC)c(OC)c2)nc2ccccc21,-0.3% (inactive)
8,CCOc1ccc2nc(NCCNS(=O)(=O)c3ccccc3)c(C#N)cc2c1,-2.23% (inactive)
9,O=C(c1ccc(Cl)cc1)c1ccc(OCC(O)CN2CCCCC2)cc1 (stereo not drawn),7.05% (inactive)
10,CS(=O)(=O)N(CC(=O)Nc1ccc(F)cc1F)c1cccc([N+](=O)[O-])c1,-6.14% (inactive)
11,Cc1cc(C)cc(OCc2nnc(SCC(=O)Nc3ccccc3)o2)c1,-1.36% (inactive)
12,Cc1ccc(SCC2=NNC(=O)C2)cc1,-3.86% (inactive)
13,COc1ccc(C2CC(=O)Nc3sc(=N)c4c(N)c(C#N)c(N)nc4c32)cc1OC (stereo not drawn),24.2% (inactive)
14,O=C(Nc1ccc2sc3ccccc3c(=O)c2c1)c1ccccc1Cl,-1.51% (inactive)
15,CC(Oc1ccc(-c2ccccc2)c(F)c1)c1ccn(S(=O)(=O)c2cccc3ccccc23)n1 (stereo not drawn),7.08% (inactive)
16,CCCCOc1ccc(C(C)(O)CCN2CCOCC2)cc1 (stereo not drawn),12.6% (inactive)
17,Cc1nn(C)cc1C(=O)NNC(=S)Nc1ccc(Cl)cc1,2.4% (inactive)
18,O=C(C(NS(=O)(=O)c1cccc2nsnc12)c1ccccc1)N1CCN(c2ccccc2)CC1 (stereo not drawn),2.02% (inactive)
19,O=S(=O)(Nc1ccccn1)c1ccc(Oc2ccccc2)cc1,5.52% (inactive)
20,CN(C(=O)CSc1nc(C2CC2)nc2ccccc12)c1nc(-c2ccccc2)cs1,3.27% (inactive)
21,Cc1cccc(N2CCN(C(=O)c3cnn4c(C(F)F)cc(-c5ccccc5)nc34)CC2)c1C,61.4% (active)
22,Cc1noc(C)c1S(=O)(=O)N(CC(=O)NCc1ccc(Cl)cc1)c1ccc2c(c1)OCO2,4.52% (inactive)
23,Cc1ccc(CNC(=O)c2ccccc2CCc2ccccc2)cc1,35.3% (active)
24,Cc1cccc(N2C(=O)C3C(c4ccccc4)OC4(C(=O)c5ccccc5C4=O)C3C2=O)c1 (stereo not drawn),-14.2% (inactive)
25,Cc1ccc(S(=O)(=O)NCC(=O)N2CCN(c3ccccn3)CC2)cc1,2.13% (inactive)
26,CCOC(=O)c1cccc(NC(=O)CN(c2ccc(C)cc2)S(=O)(=O)c2c(C)noc2C)c1,26.9% (inactive)

row,Compound,inhibition
1,O=C(/C=C/c1cccs1)c1cc(Cl)ccc1OC(=O)N1CCOCC1,16.3% (inactive)
2,CCCc1cc(-c2n[nH]c(=S)n2Cc2ccccc2)cs1,37.9% (active)
3,Clc1cccc(-c2nc3nc4ccccc4nc3n2Cc2ccco2)c1,32.4% (active)
4,Cc1n[nH]c(=O)n1-c1ccc(Oc2ccccc2)cc1,20.1% (inactive)
5,O=C(O)CSCC(=O)Nc1cccc(C(F)(F)F)c1,4.42% (inactive)
6,CCS(=O)(=O)n1nc(-c2ccccc2)nc1SCc1ccccc1,31.2% (active)
7,COc1ccc(Oc2c(Cl)cnn(-c3ccccc3)c2=O)cc1,-3.86% (inactive)
8,O=C(Nc1ccc2c(c1)OCCO2)c1ccncc1,31.6% (active)
9,CCOc1ccc(CNC(=O)C2CCC(=O)N2C2CCCC2)cc1OC (stereo not drawn),13.3% (inactive)
10,COc1ccc(C(c2nnnn2C2CCCCC2)N2CCN(c3ccccc3F)CC2)cc1 (stereo not drawn),50.5% (active)
11,Cc1ccc(C2CC2C(=O)NN)cc1 (stereo not drawn),-1.07% (inactive)
12,Cc1cc(C)c2c(-n3cccc3)c(C(=O)NNS(=O)(=O)c3ccc(F)cc3)sc2n1,4.13% (inactive)
13,Cc1cccc(NC(=S)Nc2ccc(Br)cc2)c1,0.28% (inactive)
14,Nc1c(-c2cccc(Cl)c2)cnn1-c1cccc([N+](=O)[O-])c1,4.05% (inactive)
15,Cc1ccc2nc(SCc3nnc(-c4ccccc4[N+](=O)[O-])o3)c(C#N)cc2c1,23.2% (inactive)
16,NS(=O)(=O)c1cccnc1Nc1cccc(Cl)c1,7.66% (inactive)
17,CCOC(=O)CNC(=O)CSc1nnnn1-c1cc(C)ccc1C,3.59% (inactive)
18,CC(=O)N1Cc2ccccc2CC1C(=O)O (stereo not drawn),-1.83% (inactive)
19,COc1ccc(C)cc1NC(=O)c1[nH]c(C)c(C(C)=O)c1C,55% (active)
20,FC(F)(F)c1cc(-c2ccco2)nc(N2CCOCC2)n1,16.9% (inactive)
21,Cc1c(C(=O)N2CC(C)OC(C)C2)sc2nc(-c3ccccc3)cn12 (stereo not drawn),7.66% (inactive)
22,CCOc1[nH]n(-c2ccc(Cl)cc2)c(=O)c1C=Nc1ccc(O)cc1,1.52% (inactive)
23,Cc1nnc(SCC(=O)N2CCN(c3ccccc3)CC2)n1-c1ccccc1,2.49% (inactive)
24,CC(C)(C)NC(=O)NC(=O)COC(=O)Cn1c(C(F)(F)F)nc2ccccc21,2.81% (inactive)
25,Cc1ccc(-c2noc(CSc3nnc(-c4ccncc4)n3-c3ccc(F)cc3)n2)cc1,38.4% (active)
